Out of some 190,000 compounds screened, about 1,900 (1%) were called active.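 How the source made its calls: active means percentage of spot-positive cells more than 3 SD above its plate mean, without a fluorescence outlier flag or 80% toxicity; inconclusive means no clear call, values can overlap the other calls; inactive means the rest.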 The sample as a whole holds a higher share of actives than the screen did.
assay: GFP-LC3 puncta formation changes – imaging, high-content, MEF GFP-LC3, primary screen (AID 463193); settings: autophagy, at 10 µM; % cells with GFP-LC3 spots: stronger effect = higher value; toxicity: measured here: cell loss, nuclei count;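 on % cells with GFP-LC3 spots: spot-positive cell cutoff set from DMSO-treated cells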;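 on toxicity: cell loss after 18 h compound exposure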

| Compound | % cells with GFP-LC3 spots | toxicity |
| --- | --- | --- |
| COC(=O)c1ccccc1NC(=O)c1cncc(Br)c1 | 6.11% (inactive) | -8.54% |
| CCOc1ccc2c(c1)cc(CN(C(=O)CC)C1CCCCC1)c1nnnn12 | 5.66% (inactive) | 13.7% |
| CCCOC(=O)c1[nH]c2c(c1C)C(=O)CC(c1cc(OC)c(OC)c(OC)c1)C2 (configuration not stated) | 12.1% (inactive) | 15.9% |
| COc1ccc(CN2CN(C3CCCC3)CSC2=S)cc1 | 6.4% (inactive) | -8.41% |
| Cc1cccc(-n2ncc3c(N4CCc5ccccc54)ncnc32)c1 | 1.09% (inactive) | -9.01% |
| Cc1cccc(N(C(=O)Cc2cccs2)C(C(=O)NCc2ccco2)c2ccncc2)c1 (configuration not stated) | 0.45% (inactive) | 4.04% |
| O=C1CCC(=O)N1c1ccc(NCCc2ccccc2F)c([N+](=O)[O-])c1 | 1.23% (inactive) | 31.5% |
| CSc1ccc(/C=N\NC(=O)CC(=O)NC(C)C)cc1 | 3.73% (inactive) | 6.35% |
| O=C(Nc1nc2ccc([N+](=O)[O-])cc2s1)c1ccc(S(=O)(=O)N2CCCc3ccccc32)cc1 | 16.8% (inactive) | 25.4% |
| COc1ccc(CN(C)Cc2nc3cc(OC)c(OC)cc3c(=O)[nH]2)c(OC)c1 | 25% (inactive) | -8.88% |
| Cc1nc(Nc2ccc3c(c2)OCCO3)c2nnn(Cc3ccccc3Cl)c2n1 | 8.6% (inactive) | 4.03% |
| COc1ccc(C2CC(c3ccc(Cl)cc3Cl)Nc3nc(N)nn32)cc1OC (configuration not stated) | 14.3% (active) | 1.79% |
| O=C(Nc1cccc([N+](=O)[O-])c1)Nc1ccc(Cl)cn1 | 1.56% (inactive) | 15.9% |
| O=C(Cc1ccc(Cl)cc1)NCc1nc(-c2ccccc2)no1 | 1.76% (inactive) | 18% |
| COc1ccc(-c2csc(Nc3ccc(O)cc3)n2)cc1 | 16.2% (active) | 17.3% |
| O=C(Nc1ccccc1C(=O)N1CCOCC1)c1ccc(Cl)cc1 | 1.74% (inactive) | 11.5% |
| CCC(C)NC(=O)/C=C/c1ccc(S(=O)(=O)NCc2ccco2)cc1 (configuration not stated) | 13.9% (inactive) | -4.92% |
| O=C(CSc1nc2[nH]ncc2c(=O)n1-c1ccccc1)N1CCCc2ccccc21 | 6.24% (inactive) | 17.2% |
| CCN(CC)S(=O)(=O)c1ccc(Cl)c(C(=O)NC(C)C(c2cccs2)N2CCCC2)c1 (configuration not stated) | 1.61% (inactive) | 7.32% |
| CCOC12CC(C)(C)CC(C)(CC3=C1C(=O)CC(C)(C)C3)C2 (configuration not stated) | 4.26% (inactive) | 3.51% |
| CCCCN1C(=O)/C(=C2/C=CC=CN2C)SC1=S | 2.78% (inactive) | -16.3% |
| COc1ccc(S(=O)(=O)Nc2c(C)n(C)n(-c3ccccc3)c2=O)cc1 | 4.67% (inactive) | 4.21% |
| COc1ccc(CCc2nnc(CCC(=O)NCc3cnn(-c4ccccc4C)c3)o2)cc1 | 10.6% (inactive) | -18.2% |
| CCCCN(CC(=O)NC(C)(C)C)C(=O)C(=O)Nc1ccc2c(c1)OCCO2 | 0.957% (inactive) | 5.19% |
| O=C(/C=C/c1cn(-c2ccccc2)nc1-c1ccc2c(c1)OCCO2)NCCCN1CCOCC1 | 1.77% (inactive) | -8.43% |
| Cc1cc([N+](=O)[O-])nn1Cc1ccc(F)cc1 | 11.8% (inactive) | 3.65% |

| Compound | % cells with GFP-LC3 spots | toxicity |
| --- | --- | --- |
| N#C/C(=C\C1=C(N2CCOCC2)C(=C\c2ccccc2)/CC1)C(=O)Nc1ccccc1F | 94.8% (active) | 9.15% |
| COc1ccc(OC)c(NC(=S)N2CCc3ccccc3C2)c1 | 1.08% (inactive) | -17.2% |
| N#C/C(=C/c1ccc(N2CCCCC2)o1)C(=O)NCCc1c[nH]c2ccccc12 | 95% (active) | -16.4% |
| O=C(/C=C/c1ccc(Cl)cc1)Nc1ccc(Br)cn1 | 20.4% (inactive) | 30.5% |
| O=C(Nc1cccc(F)c1)c1ccc(S(=O)(=O)N2CCCC2)cc1 | 2.96% (inactive) | -0.834% |
| CCC(=O)/C=C1\Sc2ccccc2N1CC | 7.46% (inactive) | -11.3% |
| O=C(Nc1ccc(Br)cn1)c1ccc([N+](=O)[O-])cc1Cl | 25.9% (inactive) | 12.1% |
| CC(Oc1ccccc1F)C(=O)NN (configuration not stated) | 38% (active) | 3.88% |
| CCCc1nc(NCc2ccc3c(c2)OCO3)c2nnn(Cc3ccccc3Cl)c2n1 | 15.7% (active) | 5% |
| COC(=O)C1=C(NC(=O)C(C)(C)C)CCS1 | 5.79% (inactive) | -3.16% |
| O=Cc1cn(Cc2ccccc2)nc1-c1cccnc1 | 0.945% (inactive) | 1.14% |
| CCOc1ncccc1C(=O)N(C)CC(=O)Nc1ccc(F)cc1 | 5.93% (inactive) | -12.3% |
| C=CCNC(=O)CCCOc1cccc(C)c1 | 10.7% (inactive) | 16.1% |
| COc1cccc(CN(C)CC(=O)Nc2sc3c(c2C#N)CCC3)c1 | 6.72% (inactive) | -31.4% |
| COc1ccc(/C=C/C(=O)NC(=S)NN2CCCCC2c2cccnc2)cc1 (configuration not stated) | 2.8% (inactive) | 2.51% |
| Cn1c(=O)c([N+](=O)[O-])c(Oc2ccccc2)c2ccccc21 | 0.277% (inactive) | -4.02% |
| Cc1cc(C(=O)N/N=C/c2ccc(O)c([N+](=O)[O-])c2)c(C)n1-c1ccc(F)cc1 | 6.11% (inactive) | 2.16% |
| Cc1nn(C)c(Oc2ccccc2)c1[N+](=O)[O-] | 2.75% (inactive) | -3.54% |
| COc1ccc(CC(=O)Nc2ccc(-c3nnc(-c4ccc(C)cc4)o3)cc2)cc1 | 39.9% (active) | 9.61% |
| O=c1[nH]c(=S)[nH]c2[nH]c(=S)[nH]c12 | 16.3% (inactive) | 14.2% |
| COc1cc(CNc2ncn[nH]2)ccc1OCc1ccccc1C | 0.305% (inactive) | 8.6% |
| O=C(CSc1ncnc2c1nnn2Cc1ccc(F)cc1)NC1CCCC1 | 19.5% (inactive) | 3.4% |
| O=C(CSc1nnc(-c2ccncc2)n1-c1ccc(Cl)cc1)Nc1ccc(C(=O)O)cc1 | 1.88% (inactive) | -0.961% |
| O=C(c1cccc(C(=O)N2CCN(c3ccc(F)cc3)CC2)c1)N1CCN(c2ccc(F)cc2)CC1 | 13% (inactive) | -26% |
| CC(C)OC(=O)C(C#N)c1nc2ccccc2nc1N1CCN(Cc2ccccc2)CC1 (configuration not stated) | 41.3% (active) | 2.68% |

— PubChem BioAssay AID463193 (University of Pittsburgh Molecular Library Screening Center, 2010)
